Bioassay records deposited in PubChem BioAssay by National Center for Advancing Translational Sciences (NCATS).
Shown are actives, neighbours in structure and some others; about 19% of the full set was active somewhere.
KB-3-1 cytotox: qHTS assay for MDR1-selective chemotherapeutics: Primary screen using the parental adenocarcinoma cell KB-3-1; Potency, µM (series often up to 46.1 µM), usual class: cytotoxic; KB-3-1 viability, CellTiter-Glo ATP luminescence, 72 h; 400,000 tested, 1.4% active; note: nearly all actives have a fitted effect of over 60% in size
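Luminescent ATP read-out (CellTiter-Glo) measures survival of drug-naive KB-3-1 cells after 72 h compound exposure at 37 °C. Titration series was screened from lowest to highest concentration, with DMSO vehicle plates as background controls.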
DT40 TDP1 no CPT: qHTS for Inhibitors of human tyrosyl-DNA phosphodiesterase 1 (TDP1): qHTS in cells in absence of CPT. DT40 Tdp1-/- hTDP1 cells, no CPT, ATP luminescence, 48 h. Potency, µM (top dose mostly 46.2 µM), actives largely listed as inhibitors. 420,000 tested, 15% active; note: nearly all actives have a fitted effect of over 55% in size
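Luminescent ATP content (CellTiter-Glo) served as the growth readout. Knockout chicken DT40 cells expressing human TDP1 were exposed to compounds without camptothecin for a minimum 48 hr at 37 °C.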
HT1080 IDH1KD tx: qHTS for induction of synthetic lethality in tumor cells producing 2HG: qHTS for the HT-1080-IDH1KD cell line | HT-1080 IDH1 knockdown viability, ATP luminescence, 48 h | Potency, µM (top dose mostly 46.1 µM), most hits filed as cytotoxic | 360,000 tested, 2% active | AID 686971, 2013
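IDH1KD HT-1080 cells, 750/well, RPMI + 5% FBS; compound pinned after 2 h settling; 48 h, 37 °C; CellTiter-Glo luminescence; % activity normalised to DMSO and no-cell wells; curves fitted, classed by r2 and efficacy.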
TDP1 cell CPT: qHTS for Inhibitors of human tyrosyl-DNA phosphodiesterase 1 (TDP1): qHTS in cells in presence of CPT; chicken DT40 Tdp1-/-;hTDP1 cells + 20 nM CPT, ATP luminescence, 48 h; Potency, µM (doses to about 46.2 µM), actives largely listed as inhibitors; 420,000 tested, 12% active; note: nearly all actives have a fitted effect of over 55% in size
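Chicken DT40 Tdp1-/- cells stably complemented with human TDP1 were seeded at 400 cells/well in medium containing 20 nM camptothecin, exposed to pin-transferred compounds, and grown at 37 °C for at least 48 hr. Viability was read as ATP luminescence.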
HT1080NT lethal: qHTS for induction of synthetic lethality in tumor cells producing 2HG: qHTS for the HT-1080-NT fibrosarcoma cell line. Potency, µM (series often up to 46.1 µM), hits mostly cytotoxic. HT-1080-NT fibrosarcoma viability, CellTiter-Glo ATP luminescence, 48 h. 360,000 tested, 1.6% active;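 note: NT is the 2HG producing partner of a matched IDH1 knockdown line; nearly all actives have a fitted effect of over 55% in size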
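Toxicity toward the 2HG-producing NT line was scored as %Activity, normalised to DMSO and no-cell wells, from CellTiter-Glo luminescence after 48 hours' treatment.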
KB-V1 cytotox: qHTS assay for MDR1-selective chemotherapeutics: Primary screen using the drug-selected MDR subline cells KB-V1; Potency, µM (doses to about 46.1 µM), actives largely listed as cytotoxic; KB-V1 MDR cells viability, CellTiter-Glo, 72 h; 400,000 tested, 3.4% active; AID 1347076, 2019; note: nearly all actives have a fitted effect of over 60% in size
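qHTS viability screen in drug-selected KB-V1 MDR cells: 72 h compound treatment at 37 degrees C, ATP luminescence end point.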
Numbers stand for hits; 0 = inactive; ? = inconclusive; - = not tested or not shown. Calls come from the whole dose curve; as a rule, active = well fitted curve in the direction sought with a large enough effect; inconclusive = small, poorly fitted or top-dose-only effect, or another doubt; inactive = no such curve, though single readings can be large; an effect the other way counts as inactive or inconclusive.

SMILES | KB-3-1 cytotox | DT40 TDP1 no CPT | HT1080 IDH1KD tx | TDP1 cell CPT | HT1080NT lethal | KB-V1 cytotox
CN1CCN(c2ncncc2-c2cccnc2)CC1 | - | 0 | - | ? | - | -
CC(CCc1ccccc1)NC(=O)C1CCCN(C(=O)c2cc3sccc3n2C)C1 (configuration not stated) | 0 | 15µM | ? | 18µM | 0 | 0
CC(C)(C)c1nnc(N/N=C/c2cc(Br)ccc2O)n(N)c1=O | ? | 2.3µM | ? | 2.6µM | ? | ?
CCCCn1c(SCC(=O)c2ccc(O)c(O)c2)nc2ccsc2c1=O | ? | 23.1µM | ? | 14.6µM | 0 | ?
Cc1ccc([N+](=O)[O-])cc1N(CC(=O)Nc1ccc(S(=O)(=O)Nc2cccc(C(F)(F)F)c2)cc1)S(C)(=O)=O | ? | 18.4µM | ? | ? | ? | 0
N/C(=N\OC(=O)N1CCOCC1)c1ccc(Br)cc1 | 0 | ? | 0 | 21µM | ? | 21µM
Cc1cc(C)c2c(-n3cccc3)c(C(=O)NCCc3ccc(Cl)cc3)sc2n1 | - | ? | - | 0 | - | -
CCOc1ccc(-c2nnn(CC(=O)NCc3ccco3)n2)cc1 | ? | 0 | 0 | ? | 0 | ?
CCn1c(C)c(C)c2cc(C(=O)NCCCN3CCCCC3C)ccc21 (configuration not stated) | 0 | 0 | 0 | ? | 0 | 0
O=c1c2ccccc2nc(/C=C/c2ccc([N+](=O)[O-])o2)n1CCCO | 5.8µM | 1.2µM | 2.9µM | 0.58µM | 2.9µM | ?
COc1cc(Cl)c(S(=O)(=O)NCCCn2ccnc2)cc1Cl | ? | 0 | 0 | 0 | 0 | 0
CC[N+]1(CC(=O)c2ccc(Cl)cc2)CCCCC1 | 0 | 0 | - | 0 | - | 0
COc1ccc(C2(CNC(=O)CCC(=O)O)CCCC2)cc1 | 0 | 0 | 0 | 0 | 0 | ?
CCCCCn1c(=N)c(S(=O)(=O)c2ccccc2)cc2c(=O)n3cccc(C)c3nc21 | 0 | - | - | - | - | 0
CCCS(=O)(=O)c1c(S(=O)(=O)CCC)c2ccc(C(N)=O)cn2c1C(=O)c1ccc(F)cc1 | 0 | 0 | 0 | 0 | 0 | 0
CCOc1ccc(NC(=O)CN(c2ccc([N+](=O)[O-])cc2)S(=O)(=O)c2ccccc2)cc1 | 0 | ? | 8.2µM | ? | ? | 7.31µM
Cc1nc2cc(NCc3nc4ccccc4n3Cc3ccccc3)ccc2n1C | 0 | ? | ? | 23.1µM | ? | 10.3µM
COc1cccc2c(=O)n(CC(=O)Nc3cccc(F)c3)ccc12 | 0 | ? | 0 | 0 | 0 | 0
O=C(NCc1ccccc1)C(c1ccc(F)cc1)N(Cc1ccco1)C(=O)c1ccccn1 (configuration not stated) | 0 | ? | 0 | ? | 0 | ?
COc1cccc(OC)c1CN1CCC2(CCC(CNC(=O)c3ccccc3)O2)CC1 (configuration not stated) | - | 0 | - | 0 | - | -
COc1ccccc1C(C)Nc1ccc(S(=O)(=O)N2CCN(C)CC2)cc1[N+](=O)[O-] (configuration not stated) | 0 | ? | 0 | ? | 0 | 0
CCCCNc1c(-c2ccc(SC(C)CC)c(OC)c2)nc2ccc(C)cn12 (configuration not stated) | ? | 6.51µM | ? | 5.8µM | 0 | ?
O=c1[nH][nH]c(-c2ccccc2O)c1C(C[N+](=O)[O-])c1ccccc1 (configuration not stated) | 0 | 5.2µM | 0 | 4.6µM | 0 | 0
O=S(=O)(Nc1ccc(-c2cn3ccccc3n2)cc1)c1ccccc1 | 0 | 0 | 0 | 0 | 0 | 0
COc1ccc(Nc2ncc3c(n2)CC(c2ccc(C)cc2)CC3=O)cc1 (configuration not stated) | 0 | 8.2µM | 0 | ? | 0 | ?
SMILES | KB-3-1 cytotox | DT40 TDP1 no CPT | HT1080 IDH1KD tx | TDP1 cell CPT | HT1080NT lethal | KB-V1 cytotox
Cc1cccc(N2CCN(C(c3ccccc3)c3nnc(-c4ccccc4F)o3)CC2)c1C (configuration not stated) | 0 | 23.1µM | - | 14.6µM | - | 0
COc1ccc(NC(=O)C(=O)N/N=C\c2ccc(CNC(=O)C(=O)Nc3ccc(C)c(C)c3)o2)c(OC)c1 | 13µM | 9.2µM | 0 | 5.17µM | 0 | ?
CCN1C(=O)S/C(=C\c2ccc(N3CCOCC3)cc2C)C1=O | 0 | 16µM | 0 | 15µM | 0 | 0
O=C(NCc1ccco1)C1CCCN(c2ncnc3c2nc2n3CCCCC2)C1 (configuration not stated) | 0 | 13µM | 0 | ? | 0 | 0
Cc1ccc2c(c1)-c1c(cnn1CC(=O)N1CCN(c3cccc(C(F)(F)F)c3)CC1)CO2 | 0 | ? | - | ? | - | 0
CCCCNC(=O)C1(C)CCCCN1CC(=O)c1ccc(OC)cc1 (configuration not stated) | 0 | 26µM | 0 | 16µM | 0 | 0
Cc1cc(Cl)cc(Cl)c1OCCN1CCCC1 | ? | 0 | 0 | 0 | 0 | 0
Cc1ccccc1OCc1ccc(-c2nc(C#N)c(N3CCC(C(N)=O)CC3)o2)o1 | 0 | ? | - | ? | - | 0
CCOC(=O)C1=C[C@@H](C(C)C)N(S(=O)(=O)c2ccc(C)cc2)[C@H]1c1ccc(C(C)C)cc1 | 0 | 18.4µM | 0 | ? | 0 | 0
N=c1c2c3c(sc2nc2n1CCCCC2)CCCCC3 | 0 | 12µM | 0 | 23µM | 0 | 0
C=CCn1c(COc2ccccc2)nnc1SCC(=O)N/N=C/c1ccc(C)cc1 | 0 | ? | 0 | ? | 0 | 0
COc1cc(OC)c(N(C)C(=O)C2CCCN(c3ncnc4c3nc3n4CCCCC3)C2)cc1Cl (configuration not stated) | 0 | 20.6µM | - | ? | - | 0
CCCn1c(SCC(=O)N2CCCCC2)nc2c1c(=O)n(C)c(=O)n2C | 0 | 0 | 0 | 0 | 0 | 0
COc1ccc(-c2nc3c(C#N)c[nH]n3c2NC2CCCC2)c(OC)c1 | 0 | ? | - | 12µM | - | 0
O=C(Nc1cccnc1)c1ccc(Cl)c(S(=O)(=O)N2CCOCC2)c1 | 0 | 0 | 0 | ? | 0 | 0
COc1ccc(CCN(C)C(=O)c2cccc(S(=O)(=O)N3CCN(c4ccc(F)cc4)CC3)c2)cc1OC | ? | 16µM | ? | 15µM | 0 | ?
COc1ccc(N2CCN(c3nc4cc(C)ccc4cc3C=O)CC2)cc1 | 0 | ? | 0 | ? | 0 | 0
CC1=CC(c2ccccc2)n2ncnc2N1 (configuration not stated) | 0 | 0 | 0 | 0 | ? | 0
